# A selection: hits, their analogues and other compounds. The true share with any hit is near 0.73%.
# Vc quorum ag-1: induces V. cholerae light production without autoinducers | V. cholerae BH1578 lux reporter, luminescence, 6 h | AID 588436 | actives 0.16% (n = 350,000) | activation, % at 18.7 µM; in the data active means activation mostly above about 9.7%, no sharp cut-off
# TcdB inh: inhibitors of Clostridioides difficile toxin B glycohydrolase. P18177. actives 0.24% (n = 350,000). AID 652162. inhibition, % at 9.99 µM. TcdB glycohydrolase enzymatic assay, plate reader; in the data active means inhibition above about 10%
# VHR inh abs: blocks human VHR1 dual specificity phosphatase; recombinant VHR phosphatase, pNPP absorbance; inhibition, % at 13.3 µM; actives 0.52% (n = 290,000); AID 1654; in the data active means inhibition above about 50%
# Mtb BioA inh: blocks M. tuberculosis BioA enzyme activity. purified M. tuberculosis BioA enzyme, plate reader. inhibition, % at 9.99 µM. actives 0.096% (n = 360,000). AID 602481; in the data active means inhibition above about 40%
# Y pestis TopoI: Y. pestis Topo-I inhibition via cleavage products; AID 504884; actives 0.064% (n = 360,000); activity, % at 10 µM; Y. pestis Topo-I cleavage product accumulation, plate reader; in the data active means activity above about 50%, passing the limit was not always enough
# Vc quorum ag-2: quorum light induction in BH1578 reporter strain | shares compounds with Vc quorum ag-1 | V. cholerae BH1578 lux reporter, luminescence, 6 h | activation, % at 50 µM | 620 tested, under 10 active; call rule not given here
# HeLa tox: cytotoxicity in HeLa cells at 24 hours; shares compounds with Vc quorum ag-1; HeLa viability, CellTiter-Glo ATP luminescence; activity change, negative = cytotoxicity, % at 35 µM; 25 tested, under 10 active; AID 624140;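 active means signal drop with fitted half-maximal concentration at or below twice the highest valid dose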
# The depositor's hits bear a star; i = inactive; . = not tested or not shown; + = active, no number.
SMILES,Vc quorum ag-1,TcdB inh,VHR inh abs,Mtb BioA inh,Y pestis TopoI,Vc quorum ag-2,others
C[C@@H]1CN([C@@H](C)CO)C(=O)c2cc(-c3ccncc3)cnc2O[C@H]1CN(C)C(=O)Cc1cccnc1,.,.,.,-1,.,.,
O=c1c2ccccc2nnn1CSc1nnc2ccccn12,40*,.,28,-1,-5,6,
O=C(O)c1[nH]c2ccccc2c1NS(=O)(=O)Cc1ccccc1,7,.,-6,0,17,0,
O=C(/C=C/NNC(=O)c1ccc(Br)cc1)c1ccccc1,1,.,32,-1,18,.,
COc1cc(NC(=O)C2=C(C)OCCS2)c(Cl)cc1C(=O)NCCN(C)C,34*,1,44,-1,-1,1,
Cc1ccnc(NC(=O)c2ccc(NC(=O)CC3SC(N4CCCC4)=NC3=O)cc2)c1 (stereo not drawn),-1,1,.,.,16,.,
Cn1c(SCC(=O)c2ccccc2)nnc1C1COc2ccccc2O1 (stereo not drawn),0,1,10,-1,8,.,
CC(=O)c1cccc(NC(=O)CSc2nc(=O)n(CCN3CCOCC3)c3c2CCCC3)c1,12,1,.,14,9,1,
CCn1nnc(NCc2ccc(C)cc2)n1,.,.,.,.,.,.,HeLa tox=10
CCC(=O)N[C@H]1C=C[C@@H](CC(=O)NCc2ccccc2OC)O[C@@H]1CO,.,0,.,-4,.,.,
CCc1nn(CCCC(=O)N2CCC(C)CC2)c(=O)c2cc3occc3n12,i,-2,-2,34,13,.,
CC1CCCCC1NC(=O)COC(=O)c1ccccc1NC(=O)c1ccco1 (stereo not drawn),21*,.,-5,-2,-2,0,
CCCn1nnnc1NCc1ccc(N2CCCC2)cc1,+,.,0,2,-4,.,HeLa tox=4
COc1ccc(-c2cc(CCCC(=O)NCCc3cc(OC)ccc3OC)no2)cc1,12,.,10,-2,4,8,
CC(=O)c1ccc(NC(=O)COc2ccccc2C(=O)Nc2ccccc2)cc1,140*,-1,22,3,2,0,
CCC1(CC)NC(=O)N(CC(=O)OCC(=O)NC(=O)c2ccccc2OC)C1=O,14,0,.,0,-9,0,
Cc1ccc(-n2ncc(C(=O)NCC3CCN(C4CCCC4)C3)c2C2CCN(C(=O)OC(C)(C)C)CC2)cc1 (stereo not drawn),-1,0,18,1,11,.,
O=C(COC(=O)/C=C/c1cccc(F)c1)NC1CCCC1,24,0,.,-2,2,105,
Cc1ccc(C(=O)OCC(=O)NC2CCCC2)cc1,.,1,-15,0,2,i,HeLa tox=11
C=CCn1c(NCc2ccccc2)nc2ccccc21,17*,.,31,-1,-3,0,
Cc1ccccc1NC(=O)Cc1nc(COC(=O)c2ccccn2)cs1,14,1,.,1,3,0,
CSc1ccccc1NC(=O)COc1ccc(S(=O)(=O)N2CCCC2)cc1,12,.,-9,-1,1,0,
CCCCn1nnnc1NCc1ccc(N2CCCC2)cc1,829*,.,12,-1,1,3,
Cn1c(O)c(N=NC(=O)CNC(=O)c2ccccc2)c2cc(Br)ccc21,0,-1,43,-1,22,.,
COc1ccc(S(=O)(=O)Nc2ccc(S(=O)(=O)N3CCOCC3)cc2)cc1C,18*,.,-22,0,-2,0,
SMILES,Vc quorum ag-1,TcdB inh,VHR inh abs,Mtb BioA inh,Y pestis TopoI,Vc quorum ag-2,others
CCCCN(C)CCNC(=O)c1ccc2c(c1)NC(=O)C(N1CCCCC1)S2 (stereo not drawn),17*,.,24,0,2,0,
O=c1[nH]c2ccccc2n1Cc1ccc(Cl)cc1,17*,.,27,1,6,1,
Cc1[nH]c2ccc3c(ncn3CCC#N)c2c1C,14,.,2,2,-6,1,
O=c1oc2c(CN3CCOCC3)c(O)c(Cl)cc2c2c1CCC2,31*,.,3,0,-9,4,
O=C(Nc1nnc(C2CC2)s1)c1cccc(S(=O)(=O)N2CCc3ccccc32)c1,19,.,-8,-1,12,0,
COc1ccc(CCNC(=O)c2ccc(Cl)cc2Cl)cc1,28*,.,2,-2,-3,0,
Cc1ccc(S(=O)(=O)Nc2ccc3c(c2)CC(=O)N([C@H](C)CO)C[C@H](C)[C@@H](CN(C)Cc2ccncc2)O3)cc1,.,2,.,-1,.,.,
CCOc1ccccc1NC(=O)COc1ccc2c(c1)OCO2,0,-2,12,-2,26,.,

# High-throughput results as filed in PubChem BioAssay.
